The record followed here is the antibiotic and cytotoxicity screens of Wong et al. (2023).

The whole screen tested about 39,000 compounds, of which about 3,300 (8.5%) were called active. Only a selection was taken, and actives are over-represented in it overall.

This test has as its system HepG2. Description: cytotoxicity call (relative viability < 0.9). As to conditions: 10 µM.
Regarding `Cc1ccc(S(=O)(=O)Nc2ccc3c(c2)C(=O)N([C@@H](C)CO)C[C@@H](C)[C@H](CN(C)Cc2ccc(Cl)c(Cl)c2)O3)cc1`, the cytotoxicity call was “inactive”.
With `COc1ccc(-c2cnc3c(c2)C(=O)N([C@@H](C)CO)C[C@@H](C)[C@@H](CN(C)C(=O)Cc2ccccn2)O3)cc1`, the cytotoxicity call is “inactive”.
Turning to `Nc1cccc2c(=O)[nH][nH]c(=O)c12`, the cytotoxicity call was “inactive”.
Turning to `COc1cccc(NC(=O)C[C@@H]2CC[C@H]3[C@@H](COc4ccc(NC(=O)C5CCOCC5)cc4C(=O)N3C)O2)c1`, the cytotoxicity call is “inactive”.
In the case of `C[C@H]1CN([C@@H](C)CO)C(=O)c2cccc(NC(=O)c3ccncc3)c2O[C@@H]1CN(C)Cc1ccc(C(=O)O)cc1` it was “inactive”; in that of `C[C@H](CO)N1C[C@H](C)[C@H](CN(C)C(=O)Nc2ccccc2)Oc2ccc(NC(=O)C3CC3)cc2CC1=O`, “inactive”; in that of `COc1ccc(NC(=O)Nc2ccc3c(c2)C(=O)N([C@H](C)CO)C[C@@H](C)[C@H](CN(C)C(=O)C2CCCCC2)OCCCC[C@H](C)O3)cc1`, “inactive”.
In the case of `N=C(N)SCCN1C(=O)c2ccccc2C1=O`, the cytotoxicity call was “inactive”.
For `Cc1noc(C)c1S(=O)(=O)Nc1ccc2c(c1)C(=O)N([C@H](C)CO)C[C@@H](C)[C@@H](CN(C)Cc1ccc(C(F)(F)F)cc1)OCCCC[C@@H](C)O2`, the cytotoxicity call was “inactive”.
In the case of `OCCC12CC3CC(CC(C3)C1)C2`, the cytotoxicity call is “inactive”.
`C[C@H](O)C#Cc1ccc2c(c1)O[C@H](CN(C)C(=O)c1ccncc1)[C@@H](C)CN([C@@H](C)CO)S2(=O)=O`: the cytotoxicity call is “inactive”.
On to `O=c1nc(NCCN2CCOCC2)cn[nH]1`, for which the cytotoxicity call was “inactive”.
Consider `COc1ccc(NC(=O)Nc2ccc3c(c2)C(=O)N([C@H](C)CO)C[C@H](C)[C@H](CN(C)Cc2ccc(C(F)(F)F)cc2)O3)cc1`, for which the cytotoxicity call was “inactive”.
In the case of `CN1C(=O)c2cc(NC(=O)c3ccno3)ccc2OC[C@H]2O[C@@H](CC(=O)NC3Cc4ccccc4C3)CC[C@@H]21` it was “inactive”; in that of `COc1ccc(CN(C)C[C@H]2OCCCC[C@H](C)Oc3ccc(NC(=O)CCC(F)(F)F)cc3C(=O)N([C@H](C)CO)C[C@H]2C)cc1`, “active”.
Regarding `CCCCCCCCCCCCCCCCCC(=O)NCCCCOn1c(CCCC)nc2c(N)nc3ccccc3c21`, the cytotoxicity call was “inactive”.
Regarding `C=CC[C@@H](CC(=O)N(CCO)Cc1ccccc1)C(=O)N[C@@H](COC(=O)[C@H](CC=C)CC(=O)OC(C)(C)C)Cc1c[nH]c2ccccc12`, the cytotoxicity call is “inactive”.
In the case of `C[C@@H]1CCCCO[C@@H](CN(C)Cc2ccc(C(=O)O)cc2)[C@@H](C)CN([C@H](C)CO)C(=O)c2cc(NC(=O)C3CCCCC3)ccc2O1` it was “inactive”; in that of `C[C@H]1CCCCO[C@H](CN(C)S(=O)(=O)c2ccccc2)[C@@H](C)CN([C@@H](C)CO)C(=O)c2cc(NC(=O)Nc3cccc4ccccc34)ccc2O1`, “inactive”; in that of `COc1ccc(S(=O)(=O)N(C)C[C@@H]2Oc3ccc(NS(C)(=O)=O)cc3CC(=O)N([C@H](C)CO)C[C@@H]2C)cc1`, “inactive”.
Next, `C[C@H](CO)N1C[C@H](C)[C@H](CN(C)S(=O)(=O)c2ccc(F)cc2)Oc2ccc(NS(=O)(=O)c3ccc(F)cc3)cc2CC1=O`: “inactive”.
In the case of `Cc1ccc(S(=O)(=O)Nc2ccc3c(c2)C(=O)N([C@H](C)CO)C[C@H](C)[C@H](CN(C)C(=O)Nc2ccc(F)cc2)OCCCC[C@H](C)O3)cc1` it was “inactive”.
`C[C@@H]1CN([C@H](C)CO)C(=O)Cc2cc(NC(=O)Cc3cn(C)c4ccccc34)ccc2O[C@@H]1CN(C)C(=O)Nc1cccc2ccccc12`: the cytotoxicity call was “inactive”.
Next, `C[C@H]1CN([C@@H](C)CO)C(=O)c2cc(NC(=O)C3CC3)ccc2O[C@H]1CN(C)Cc1ccc(-c2ccccc2)cc1`: “inactive”; `Cc1ccc(S(=O)(=O)Nc2ccc3c(c2)C(=O)N([C@H](C)CO)C[C@H](C)[C@H](CN(C)CC2CCCCC2)OCCCC[C@@H](C)O3)cc1`: “inactive”.
Regarding `CC(C)CC#Cc1cnc2c(c1)C(=O)N([C@@H](C)CO)C[C@H](C)[C@@H](CN(C)C(=O)CN1CCOCC1)O2`, the cytotoxicity call was “inactive”.
With `COc1ccc(CN(C)C[C@@H]2Oc3ccc(NC(=O)C4CC4)cc3CC(=O)N([C@@H](C)CO)C[C@H]2C)cc1`, the cytotoxicity call was “inactive”.
For `C[C@@H]1CCCCO[C@H](CN(C)Cc2ccc(Cl)c(Cl)c2)[C@@H](C)CN([C@H](C)CO)C(=O)c2cc(NC(=O)Nc3ccc4c(c3)OCO4)ccc2O1`, the cytotoxicity call was “active”.
For `CC(C)NC(=O)Nc1ccc2c(c1)CC(=O)N([C@H](C)CO)C[C@H](C)[C@H](CN(C)S(=O)(=O)c1ccc(Cl)cc1)O2`, the cytotoxicity call was “inactive”.
For the molecule `c1nc2c(c(N3CCOCC3)n1)CCNCC2`, the cytotoxicity call is “inactive”.
Next, `CC(C)NC(=O)N(C)C[C@@H]1Oc2ccc(NS(=O)(=O)c3ccc(F)cc3)cc2C(=O)N([C@@H](C)CO)C[C@H]1C`: “inactive”; `C[C@@H]1CN([C@H](C)CO)C(=O)c2cc(NC(=O)NC3CCCCC3)ccc2O[C@H]1CN(C)Cc1ccc(Cl)c(Cl)c1`: “inactive”.
As for `CS(=O)(=O)N1CCOC[C@@]2(C1)CN(S(=O)(=O)C1CC1)CCO2`, the cytotoxicity call is “inactive”.
Next, `NCC[C@@H]1CC[C@H](NC(=O)C2CC2)[C@@H](CO)O1`: “inactive”.
Next, `C[C@@H]1CN([C@@H](C)CO)C(=O)c2cc(NC(=O)Cc3ccccc3)ccc2O[C@@H](C)CCCCO[C@@H]1CN(C)Cc1ccc(C(F)(F)F)cc1`: “inactive”; `COc1cc2c(cc1O)CCN[C@]21CS[C@@H]2c3c(OC(C)=O)c(C)c4c(c3[C@H](COC1=O)N1[C@@H]2[C@H]2c3c(cc(C)c(OC)c3O)C[C@@H]([C@@H]1O)N2C)OCO4`: “active”.
In the case of `C[C@@H]1CN([C@H](C)CO)C(=O)Cc2cc(NS(=O)(=O)c3ccc(Cl)cc3)ccc2O[C@H]1CN(C)Cc1ccc(C(F)(F)F)cc1` it was “active”; in that of `C[C@@H]1CN([C@H](C)CO)C(=O)Cc2cc(NC(=O)Nc3ccc(C(F)(F)F)cc3)ccc2O[C@@H]1CN(C)C(=O)Nc1ccc(F)cc1`, “active”; in that of `C[C@@H]1CN([C@@H](C)CO)C(=O)Cc2cc(NC(=O)CCCN(C)C)ccc2O[C@H]1CN(C)S(=O)(=O)c1ccc(Cl)cc1`, “inactive”.
On to `C[C@@H]1CO[C@]2(O[C@H]3C[C@H]4[C@H]5C[C@H](O[C@H]6O[C@@H](C)[C@@H](O)[C@@H](O[C@@H]7O[C@@H](C)[C@H](O)[C@@H](O)[C@H]7O)[C@@H]6O)[C@H]6C[C@@H](O)CC[C@]6(C)[C@@H]5CC[C@]4(C)[C@H]3[C@@H]2C)[C@@H](O)C1`, for which the cytotoxicity call is “inactive”.
`C[C@@H]1CN([C@@H](C)CO)C(=O)Cc2cc(NC(=O)Nc3ccc(F)cc3)ccc2O[C@@H]1CN(C)Cc1ccc(Oc2ccccc2)cc1`: the cytotoxicity call is “inactive”.
As to `C[C@H](CO)N1C[C@H](C)[C@@H](CN(C)Cc2ccc(C(F)(F)F)cc2)Oc2ccc(NC(=O)Nc3ccc(C(F)(F)F)cc3)cc2C1=O`, the cytotoxicity call is “inactive”.
Next, `Cc1noc(C)c1S(=O)(=O)Nc1ccc2c(c1)C(=O)N([C@@H](C)CO)C[C@@H](C)[C@@H](CN(C)C(=O)Nc1ccccc1)OCCCC[C@@H](C)O2`: “inactive”.
Next, `C[C@@H]1CN([C@H](C)CO)C(=O)Cc2cc(NS(=O)(=O)c3ccc(F)cc3)ccc2O[C@H]1CN(C)C(=O)Nc1cccc2ccccc12`: “inactive”.
On to `CC(C)NC(=O)N1C[C@H]2[C@H](C(=O)N(C)Cc3ccccn3)CCS(=O)(=O)[C@H]2C1`, for which the cytotoxicity call was “inactive”.
As for `CCCNC(=O)N[C@@H]1CC[C@@H](CC(=O)N2CCN(C)CC2)O[C@@H]1CO`, the cytotoxicity call was “inactive”.
In the case of `C[C@@H]1CN([C@@H](C)CO)C(=O)c2cc(NC(=O)Nc3ccccc3)ccc2O[C@@H]1CN(C)Cc1ccc(C(=O)Nc2ccccc2N)cc1` it was “active”; in that of `C[C@H](CO)N1C[C@H](C)[C@@H](CN(C)Cc2ccc(-c3ccccc3)cc2)Oc2c(NC(=O)CCCCCC(=O)Nc3ccccc3N)cccc2C1=O`, “active”.
Take `NCC[C@H]1CC[C@H](NC(=O)C2CCCCC2)[C@@H](CO)O1`: the cytotoxicity call is “inactive”.
In the case of `Cc1cc(=O)nc2[nH][nH]c(=S)n12` it was “inactive”; in that of `Cc1ccc(S(=O)(=O)Nc2ccc3c(c2)C(=O)N([C@@H](C)CO)C[C@@H](C)[C@H](CN(C)C(=O)Nc2cccc4ccccc24)OCCCC[C@H](C)O3)cc1`, “inactive”; in that of `C[C@H]1CN([C@@H](C)CO)C(=O)c2cc(NS(=O)(=O)c3ccc(F)cc3)ccc2O[C@@H]1CN(C)S(C)(=O)=O`, “inactive”.
For the molecule `C[C@H]1CN([C@@H](C)CO)C(=O)c2cccc(NC(=O)Nc3ccc4c(c3)OCO4)c2O[C@H]1CN(C)Cc1ccc(Oc2ccccc2)cc1`, the cytotoxicity call is “active”.
Regarding `C[C@@H]1CN([C@H](C)CO)C(=O)CCCn2cc(nn2)CO[C@H]1CN(C)C(=O)Nc1ccc(C(C)(C)C)cc1`, the cytotoxicity call was “inactive”.
Take `Cc1cc(C(=O)N2CCNC(=O)C2(C)C)no1`: the cytotoxicity call is “inactive”.
Next, `CCOC(=O)CN1CCN(C=O)CC1`: “active”; `C[C@H](CO)N1C[C@H](C)[C@H](CN(C)Cc2ccc(Oc3ccccc3)cc2)Oc2ccc(NC(=O)Cc3cn(C)c4ccccc34)cc2CC1=O`: “active”; `COc1ccc(CN(C)C[C@H]2Oc3ccc(NC(=O)Nc4cccc5ccccc45)cc3CC(=O)N([C@H](C)CO)C[C@H]2C)cc1`: “active”.
For the molecule `N#C[C@@H]1[C@@H](c2ccc(C#Cc3ccccn3)cc2)[C@H](CO)N1C(=O)CN1CCOCC1`, the cytotoxicity call is “inactive”.
Take `CC(=O)n1cc([C@@H]2C=C(C(=O)N3CCN(Cc4ccc5c(c4)OCO5)CC3)O[C@H](OCc3ccc(COC(=O)NCCCCCC(=O)NO)cc3)C2)c2ccccc21`: the cytotoxicity call is “inactive”.
In the case of `COCC(=O)N1C[C@H](C)[C@H](OC)CN(C)C(=O)c2cc(NC(=O)c3ccc(OC)cc3)ccc2OC[C@H]1C` it was “inactive”; in that of `NC[C@@H]1CC(=O)N(Cc2ccccc2)C1`, “inactive”.
For `Cc1ccc(S(=O)(=O)N(C)C[C@H]2OCCCC[C@H](C)Oc3ccc(NC(=O)C4CCCCC4)cc3C(=O)N([C@@H](C)CO)C[C@H]2C)cc1`, the cytotoxicity call is “inactive”.
As to `COC(=O)C1=C2CC[C@H](CO)NC(=O)N[C@H](Cc3ccccc3)C(=O)NCc3cn(nn3)C[C@@H](Cc3ccccc3)NC(=O)c3oc(c(C(=O)OC)c3C(=O)OC)CC[C@H](CO)NC(=O)N[C@H](Cc3ccccc3)C(=O)NCc3cn(nn3)C[C@@H](Cc3ccccc3)NC(=O)C(=C1C(=O)OC)O2`, the cytotoxicity call is “inactive”.
In the case of `Cc1ccc(S(=O)(=O)N(C)C[C@@H]2Oc3ncc(-c4ccncc4)cc3C(=O)N([C@H](C)CO)C[C@H]2C)cc1` it was “inactive”.
As for `O=C(CCCN1CCC(O)(c2ccc(Br)cc2)CC1)c1ccc(F)cc1`, the cytotoxicity call is “active”.
In the case of `COc1ccc(CN(C)C[C@H]2Oc3ccc(NC(=O)Nc4ccc(C(F)(F)F)cc4)cc3CC(=O)N([C@@H](C)CO)C[C@H]2C)cc1` it was “active”; in that of `COc1ccc([C@@H]([C@H](Cc2ccccc2)OC(C)=O)N2C[C@H]3[C@H]([C@@H](OC(C)=O)c4ccccc4)ON(C)[C@H]3[C@@H]2Cc2ccccc2)cc1`, “active”.
With `Cc1ccc(S(=O)(=O)N(C)C[C@H]2Oc3ccc(NS(=O)(=O)c4c(C)noc4C)cc3CC(=O)N([C@@H](C)CO)C[C@@H]2C)cc1`, the cytotoxicity call is “inactive”.
